# Experimental data reported in paper PMC11062922 (Nature Chemical Biology, 2023).
# Where two headings read alike, the source gives them in different places.
# How the values were obtained:
# Parameters in all cases: species or system human, MV4-11 + K-562 + COLO205 + SK-N-BE2 + OVCAR-8
# DCTPP1 = conditions: read-out: apparent Kd, n = 1
# SIK3 = conditions: read-out: apparent Kd, n = 1
# STK16 = conditions: read-out: apparent Kd, compound concentrations: 100 nM and 1000 nM (sheet 'Samples'), n = 1
# ADRBK1 = conditions: read-out: apparent Kd, n = 1
# STK3 = conditions: read-out: apparent Kd, n = 1
# IRAK3 = conditions: read-out: apparent Kd, compound concentrations: 100 nM and 1000 nM (sheet 'Samples'), n = 1
# MAPK8 = conditions: read-out: apparent Kd, n = 1
# MTOR = conditions: read-out: apparent Kd, n = 1
# TEC = conditions: read-out: apparent Kd, n = 1
# PYGL = conditions: read-out: apparent Kd, compound concentrations: 100 nM and 1000 nM (sheet 'Samples'), n = 1
# TESK1 = conditions: read-out: apparent Kd, compound concentrations: 100 nM and 1000 nM (sheet 'Samples'), n = 1
# PIK3CA = conditions: read-out: apparent Kd, compound concentrations: 100 nM and 1000 nM (sheet 'Samples'), n = 1
# ADCK1 = conditions: read-out: apparent Kd; compound concentrations: 100 nM and 1000 nM (sheet 'Samples'), CATDS: 3.1344375728913298E-2; n = 1
# ERBB3 = conditions: read-out: apparent Kd, compound concentrations: 100 nM and 1000 nM (sheet 'Samples'), n = 1
# PTK2B = conditions: read-out: apparent Kd, n = 1
# PTK2 = conditions: read-out: apparent Kd, n = 1
# CDK2 = conditions: read-out: apparent Kd, compound concentrations: 100 nM and 1000 nM (sheet 'Samples'), n = 1
# CDK5 = conditions: read-out: apparent Kd, compound concentrations: 100 nM and 1000 nM (sheet 'Samples'), n = 1
# LIMK2 = conditions: read-out: apparent Kd, compound concentrations: 100 nM and 1000 nM (sheet 'Samples'), n = 1
# [1] = compound concentrations:100 nM and 1000 nM (sheet 'Samples')
structure (smiles),measurement,setting,value
COc1ccccc1CNC1=NC(=O)/C(=C/c2ccc3ncccc3c2)S1 [RO4503315-000],potency estimated from few doses,"DCTPP1; compound concentrations: 100 nM and 1000 nM (sheet 'Samples'), CATDS: 6.8298728287036994E-2",1390 nM
CN1C(=O)c2ccccc2N(C)c2nc(Nc3cnn(C4CCNCC4)c3)ncc21 [XMD-17-51],potency estimated from few doses,"SIK3; compound concentrations: 100 nM and 1000 nM (sheet 'Samples'), CATDS: 1.5899502438213298E-2",973 nM
same,potency estimated from few doses,STK16; CATDS: 1.46632885257346E-2,1360 nM
CS(=O)(=O)Cc1ccc(Nc2nccc(-c3c(-c4cccc(NC(=O)C5CCCCC5)c4)nn4ncccc34)n2)cc1 [GSK350559A],potency estimated from few doses,ADRBK1; [1],1690 nM
same,potency estimated from few doses,STK3; [1],1920 nM
COc1cc(Nc2nccc(N3CCC(NC(=O)C4COc5ccccc5O4)C3)n2)cc(OC)c1OC (stereo not drawn) [GSK1379761A],potency estimated from few doses,IRAK3; CATDS: 0.29618099534974801,900 nM
Cc1cccc(-c2cc(-c3c[nH]nc3-c3ccccn3)ccn2)c1 [GW679395X],potency estimated from few doses,MAPK8; [1],1610 nM
same,potency estimated from few doses,MTOR; [1],501 nM
same,potency estimated from few doses,TEC; [1],1320 nM
COc1cc(Nc2nccc(N3CCC(NC(=O)c4cccc(C#N)c4)C3)n2)cc(OC)c1OC (stereo not drawn) [GSK1379751A],potency estimated from few doses,IRAK3; CATDS: 0.26615341135904602,510 nM
COc1ccc(Nc2nccc(N3CCC(NC(=O)Nc4ccc5c(c4)OCO5)C3)n2)cc1 (stereo not drawn) [GSK1379745A],potency estimated from few doses,PYGL; CATDS: 3.8130802338003297E-2,1670 nM
same,potency estimated from few doses,TESK1; CATDS: 7.4775560770701202E-2,510 nM
O=C1N=C(NCCc2ccccc2F)S/C1=C\c1ccc2ncccc2c1 [RO4498483-000],potency estimated from few doses,PIK3CA; CATDS: 0.16167463298299301,268 nM
COc1cccc(-n2ncc3c(N/N=C/c4ccc(C(=O)NCCN(C)C)cc4)ncnc32)c1.Cl [GW784307A],potency estimated from few doses,ADCK1,900 nM
same,potency estimated from few doses,ERBB3; CATDS: 3.16220170710034E-2,874 nM
same,potency estimated from few doses,IRAK3; CATDS: 2.7757665118228601E-2,1410 nM
NC(=O)c1cccc(Nc2nccc(Nc3cccc4[nH]ncc34)n2)c1 [GW782612X],potency estimated from few doses,IRAK3; CATDS: 4.1377048408479999E-2,891 nM
COc1cc(Nc2ccnc3cc(-c4ccncc4)ccc23)cc(OC)c1OC.Cl [GW494610A],potency estimated from few doses,"SIK3; compound concentrations: 100 nM and 1000 nM (sheet 'Samples'), CATDS: 4.52892719114492E-2",160 nM
same,potency estimated from few doses,TESK1; CATDS: 2.92896642952412E-2,549 nM
O=C1N=C(NCc2cccs2)SC1Cc1ccc2ncccc2c1 (stereo not drawn) [RO4629078-000],potency estimated from few doses,"MTOR; compound concentrations: 100 nM and 1000 nM (sheet 'Samples'), CATDS: 1.0012071697909601E-2",667 nM
same,potency estimated from few doses,"PTK2B; compound concentrations: 100 nM and 1000 nM (sheet 'Samples'), CATDS: 1.78994015869859E-2",211 nM
same,potency estimated from few doses,"PTK2; compound concentrations: 100 nM and 1000 nM (sheet 'Samples'), CATDS: 1.61758600761754E-2",250 nM
same,potency estimated from few doses,"TEC; compound concentrations: 100 nM and 1000 nM (sheet 'Samples'), CATDS: 8.6375652210939294E-3",1000 nM
O=C1N=C(NCCc2cccc(Cl)c2)S/C1=C\c1ccc2ncccc2c1 [RO4509201-000],potency estimated from few doses,"DCTPP1; compound concentrations: 100 nM and 1000 nM (sheet 'Samples'), CATDS: 5.6638769409894603E-2",1590 nM
same,potency estimated from few doses,PIK3CA; CATDS: 0.11246138422507899,274 nM
Cc1ccc(O)cc1Nc1ccnc2cc(-c3ccc(CN4CCCCC4)o3)ccc12 [GW557777X],potency estimated from few doses,"SIK3; compound concentrations: 100 nM and 1000 nM (sheet 'Samples'), CATDS: 1.3583905279374199E-2",975 nM
same,potency estimated from few doses,"TEC; compound concentrations: 100 nM and 1000 nM (sheet 'Samples'), CATDS: 1.34758228974899E-2",1040 nM
O=C1N=C(NCCc2ccccn2)S/C1=C\c1ccc2ncccc2c1 [RO4508346-000],potency estimated from few doses,STK16; CATDS: 6.4775104376565806E-2,2150 nM
CCN(CC)CCOc1ccc(Nc2ncc3cc(-c4c(Cl)cccc4Cl)c(=O)n(C)c3n2)cc1 [SB-601273],potency estimated from few doses,SIK3; [1],201 nM
O=C1N=C(NCc2ccccc2Cl)S/C1=C\c1ccc2ncccc2c1 [RO4506917-000],potency estimated from few doses,PIK3CA; CATDS: 0.16964202934765399,283 nM
Nc1nc(-c2ccc3c(N)n[nH]c3c2)cc(N2CCCCC2)n1 [GSK2228768A],potency estimated from few doses,DCTPP1; [1],1720 nM
CC(C)c1nc(-c2cccc(NS(=O)(=O)c3ccccc3)c2)c(-c2ccnc(Nc3ccc4c(c3)CN(C)CC4)n2)s1 [GSK1649598A],potency estimated from few doses,CDK2; CATDS: 1.6681675288379799E-2,614 nM
same,potency estimated from few doses,CDK5; CATDS: 2.0487115884267999E-2,353 nM
same,potency estimated from few doses,ERBB3; CATDS: 1.39186209544408E-2,1140 nM
same,potency estimated from few doses,LIMK2; CATDS: 3.5211660098846E-2,116 nM
same,potency estimated from few doses,TESK1; CATDS: 9.9245429656874704E-2,24.2 nM
Cl.Cl.Cl.c1ccc(Oc2ccc(Nc3ccnc4cc(-c5ccc(CN6CCNCC6)o5)ccc34)cc2)nc1.c1ccc(Oc2ccc(Nc3ccnc4cc(-c5ccc(CN6CCNCC6)o5)ccc34)cc2)nc1 [GW567142A],potency estimated from few doses,PYGL; CATDS: 1.6934358184527699E-2,2080 nM
same,potency estimated from few doses,"TEC; compound concentrations: 100 nM and 1000 nM (sheet 'Samples'), CATDS: 1.92615538801734E-2",1300 nM
CS(=O)(=O)CCNCc1ccc(-c2ccc3ncnc(Nc4ccc(OCc5cccc(F)c5)c(C(F)(F)F)c4)c3c2)o1 [GW576484X],potency estimated from few doses,ERBB3; CATDS: 5.8570940838060803E-2,1400 nM
same,potency estimated from few doses,"MTOR; compound concentrations: 100 nM and 1000 nM (sheet 'Samples'), CATDS: 9.7740197678702595E-2",599 nM
Cc1cc(O)cc(C)c1/C=C/c1cncc(-c2nn[nH]n2)c1.Cl [GW441806A],potency estimated from few doses,ERBB3; CATDS: 9.8413353572783496E-2,174 nM
same,potency estimated from few doses,PIK3CA; CATDS: 8.3670028423682499E-2,256 nM
same,potency estimated from few doses,TESK1; CATDS: 4.6291633424982298E-2,1290 nM
COc1cccc(-n2cnc3c(N/N=C/c4ccncc4)ncnc32)c1 [GW813360X],potency estimated from few doses,ERBB3; CATDS: 0.18333833775407599,961 nM
CN(C)Cc1ccc(-c2ccc3c(Nc4ccc(Oc5ccccn5)cc4)ccnc3c2)o1 [GW567148X],potency estimated from few doses,"PTK2B; compound concentrations: 100 nM and 1000 nM (sheet 'Samples'), CATDS: 2.12691468378991E-2",830 nM
same,potency estimated from few doses,"PTK2; compound concentrations: 100 nM and 1000 nM (sheet 'Samples'), CATDS: 2.1089063317390098E-2",850 nM
O=S(=O)(CCOCc1ccc(-c2ccc3ncnc(Nc4ccc(OCc5cccc(F)c5)c(Cl)c4)c3c2)o1)c1ccccc1 [GW615311X],potency estimated from few doses,"MAPK8; compound concentrations: 100 nM and 1000 nM (sheet 'Samples'), CATDS: 2.6376171995156399E-2",1540 nM
same,potency estimated from few doses,"MTOR; compound concentrations: 100 nM and 1000 nM (sheet 'Samples'), CATDS: 4.7570184263153799E-2",527 nM
same,potency estimated from few doses,"STK3; compound concentrations: 100 nM and 1000 nM (sheet 'Samples'), CATDS: 2.3351352966808198E-2",2070 nM
CN1CCc2ccc(Nc3nccc(-c4c(-c5cccc(NC(=O)c6c(F)cccc6F)c5)nc5ccccn45)n3)cc2C1.Cl [GSK1010829B],potency estimated from few doses,"STK3; compound concentrations: 100 nM and 1000 nM (sheet 'Samples'), CATDS: 3.0039466965453999E-2",2170 nM
CC(=O)N1CCN(c2ccc(Nc3nccc(-c4sc(C(C)C)nc4-c4cccc(NS(=O)(=O)c5ccccc5)c4)n3)cn2)CC1 [GSK1645872A],potency estimated from few doses,"ADRBK1; compound concentrations: 100 nM and 1000 nM (sheet 'Samples'), CATDS: 2.7359704437324502E-2",943 nM
same,potency estimated from few doses,CDK2; CATDS: 2.76064563935246E-2,919 nM
same,potency estimated from few doses,CDK5; CATDS: 3.88696390995786E-2,420 nM
same,potency estimated from few doses,LIMK2; CATDS: 4.5143474402307197E-2,319 nM
COc1cc2ncn(-c3cc(OCCCc4ccccc4)c(C(N)=O)s3)c2cc1OC [GSK205189A],potency estimated from few doses,PTK2B; [1],642 nM
same,potency estimated from few doses,PTK2; [1],678 nM
CC(=O)N1CCN(c2ccc(Nc3nccc(-c4sc(C(C)C)nc4-c4cccc(NS(=O)(=O)c5cccc(Cl)c5)c4)n3)cn2)CC1 [GSK1660437A],potency estimated from few doses,LIMK2; CATDS: 4.7315516345464E-2,946 nM
